# Assay outcomes from PubChem.
# Neddylation inh – cullin neddylation inhibition. 0.58% of 360,000 active. calls only at 25 µM. TR-FRET cullin neddylation, biochemical. P61081+Q13564; in the data active = inhibition above about 36%
# Rin1-Abl PPI inh – blocks binding of human Rin1 to Abl. P00519+Q13671. TR-FRET Rin1/Abl binding, biochemical. inhibition, % at 7.35 µM. 0.4% of 360,000 active. AID 588664; in the data active = inhibition above about 5%, passing the limit was not always enough
# UHRF1 binding – human UHRF1 methylated DNA binding inhibitors; Q96T88; UHRF1 binding to methylated oligo, TR-FRET; inhibition, % at 4.4 µM; 0.75% of 370,000 active; AID 687016; in the data active = inhibition above about 21%;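 note: UHRF1 SRA domain binding a hemimethylated CpG hairpin DNA probe; 0% = median of test compound wells and 100% = reference inhibitor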
# KLK7 zymogen act – activates the human kallikrein-7 zymogen; 0.9% of 370,000 active; purified proKLK7, EDANS-DABCYL substrate fluorescence; 100% is mature enzyme control, 0% vehicle; activation, % at 7 µM;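 active = activation above the mean of all tested compounds plus 3 SD, computed per campaign excluding outliers beyond control limits, cut at about 13% in these data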
# MBD2 inh – blocks human MBD2 binding to methylated DNA; Q9UBB5; inhibition, % at 4.4 µM; AID 686964; TR-FRET, MBD2 binding to methylated oligonucleotide; 0.31% of 370,000 active; in the data active = inhibition above about 13%
# LEDGF integ inh – blocks HIV-1 LEDGF/p75-dependent DNA integration | TR-FRET IN-LEDGF/p75 DNA integration, Eu/Cy5 | 0.64% of 370,000 active | inhibition, % at 3.7 µM;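 active = inhibition above the screen-wide mean plus 3 SD, cut at about 13% in these data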;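 note: signal is the Cy5 over europium emission ratio at 671 and 618 nm; 0% = plate median of compound wells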
# Rin1 Abl conf – confirmation of inhibitors of human Rin1-Abl interaction. shares compounds with Rin1-Abl PPI inh. TR-FRET Rin1-Abl binding, purified proteins. inhibition, % at 7.35 µM. 49% of 1,300 active. AID 602124
# GFP quench – counter-screen for Rin1-Abl inhibitors: GFP fluorescence quenchers; inhibition, % at 6.75 µM; shares compounds with Rin1-Abl PPI inh; inhibitors/quenchers counterscreen; 8.5% of 1,300 active; AID 602125;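 note: ABL1-eGFP fusion protein alone without its partner RIN1-SBP; 0% = protein with vehicle and 100% = wells lacking protein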
# GFP quench dose – counter-screen for Rin1-Abl inhibitors: GFP quenchers, dose response; AID 602182; 230 tested, under 10 active; GFP fluorescence interference/quenching counterscreen; IC50, µM; shares compounds with Rin1-Abl PPI inh; call rule not given here;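 note: ABL1-eGFP fusion protein alone without its RIN1 binding partner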
# * marks the source's active call; other numbers are inactive results; i = inactive; . = no result given. Rows were chosen to be rich in hits. Some 3.1% of all compounds tested hit in one or more screens of this group. Cut-off read from the data, not from the text of the source, unless noted: active = inhibition above about 6.5%; inactive = the rest.
SMILES,Neddylation inh,Rin1-Abl PPI inh,UHRF1 binding,KLK7 zymogen act,MBD2 inh,LEDGF integ inh,Rin1 Abl conf,GFP quench,others
CN(CC(=O)Nc1ccc(N2CCOCC2)cc1)C(=O)CCCOc1ccc(Cl)cc1Cl,i,11.5*,0.4,-0.1,2.7,-0.9,-2.1,-0.5,
O=C(NC1CCCC1)c1cc(S(=O)(=O)N2CCCC2)ccc1Cl,i,7.6*,2.4,-0.1,3.4,2.9,-0.8,-0.1,
CN(Cc1ccc(C(C)(C)C)cc1)C(=O)C1CSC2(C)CCC(=O)N12 (stereo not drawn),i,12.1*,-2.9,-0.5,-1.6,-1.1,-3.1,-1.1,
C=CCN(CC=C)C(=S)NC(=O)Cc1cccc2ccccc12,i,10.3*,-0.1,-0.1,-4.2,-0.3,-2.1,-1.4,
COc1ccc(OC)c(NC(=O)COc2ccc(S(=O)(=O)NC(C)C)cc2)c1,i,7.4*,1.3,-0.4,6.8,0.8,-0.8,0.2,
Cc1c(Nc2nc3ccccc3nc2N2CCN(c3ccccc3)CC2)c(=O)n(-c2ccccc2)n1C,i,2.2,1.7,0.6,-6.1,0.6,.,.,
CC1CCCCN1Cc1c(O)ccc2c(=O)c(-c3nc4ccccc4s3)c(N)oc12 (stereo not drawn),.,-1.3,1.0,-3.0,1.5,-1.9,.,.,
CCOc1ccc(CCNC(=O)CN2C(=O)c3cccnc3Oc3ccc(C)cc32)cc1OCC,i,36.3*,-1.0,-0.3,1.5,0.0,41.1*,-0.3,GFP quench dose=>67.4
CCOc1ccc(S(=O)(=O)N2CCN(C(=O)CCC(=O)N3CCOCC3)CC2)cc1,i,11.2*,-2.8,0.2,-4.4,-3.2,10.6*,0.0,
CCOC(=O)CNc1c(-c2ccc(O)cc2)nc2ccc(Cl)cn12,.,-4.6,-3.7,-5.2,-6.3,0.1,.,.,
COc1ccc(C(=O)C2CCCN(Cc3cccn3-c3nccs3)C2)cc1OC (stereo not drawn),i,6.0*,0.3,0.4,4.8,-6.1,-2.7,-0.7,
CCN(CC)Cc1c(O)ccc2c(=O)c(-c3ccc4c(c3)OCCO4)coc12,.,-0.6,-0.1,3.7,2.6,-0.6,.,.,
CCCCc1cc(=O)oc2cc(C)cc(OCC(=O)N3CCC(C(=O)O)(c4ccccc4)CC3)c12,.,-0.1,-2.6,-1.2,0.5,-0.8,.,.,
CCCCc1c(C)[nH]c2nc3ccccc3n2c1=O,.,1.4,-1.2,-3.2,-5.6,4.2,.,.,
CCNc1cc2c(cc1O)CCC1C2CCC2(C)C(O)CCC12 (stereo not drawn),i,12.5*,-3.2,0.3,-1.4,-3.5,-3.2,0.6,
CN1OC[C@@H]2CN(C(=O)CCc3ccccc3)[C@H](c3ccccc3Br)C[C@@H]21,i,14.5*,77.0*,0.0,-3.8,3.7,11.6*,-0.3,
Cc1cc(C)c2c(c1)SC1=NC(c3ccccc3)(C(F)(F)F)NC(=O)N12 (stereo not drawn),i,7.0*,-3.4,-0.3,-8.3,-3.4,1.9,-1.0,
O=C(CCOc1ccccc1F)N1CCN(c2ccccc2O)CC1,i,-0.9,-1.0,0.2,-4.8,4.9,.,.,
CCCCNC(=O)C1C(c2ccc(C(F)(F)F)cc2)=Nc2ccccc2N1C(=O)C1CCN(C(C)=O)CC1 (stereo not drawn),i,.,-0.9,-0.5,1.8,0.1,.,.,
CCCC[C@@H]1CC2=C(C(=O)OC(C)(C)O2)[C@@H](c2ccc(F)cc2)O1,i,.,-1.1,-0.5,4.5,1.5,.,.,
CC(NC(=O)c1ccc(F)cc1F)C1CC2CCC1C2 (stereo not drawn),i,8.1*,0.3,-0.7,1.5,-0.6,-1.3,0.4,
CCN(CC)C(=O)CC[C@H]1CC[C@]2(CCCN(C3CCCCC3)C2)O1,.,.,2.9,-0.3,-0.1,0.1,.,.,
COc1ccccc1C(=O)Nc1ccc(C(=O)N2CCCCC2)cc1,i,14.1*,1.9,-0.2,1.2,-3.3,12.8*,-0.3,
